{
  "source": "PubChem BioAssay AID1851",
  "about": "(National Center for Advancing Translational Sciences (NCATS), 2009)",
  "note": "Hit rate of the full screen: of about 16,000 compounds, about 5,800 (36%) were called active. Another 23% or so got no clear call; they are omitted. Calls come from the whole dose curve; as a rule, active = well fitted curve in the direction sought with a large enough effect; inconclusive = small, poorly fitted or top-dose-only effect, or effect the other way; inactive = no such curve, though single readings can be large or run the other way. Some of the results follow. % is set by controls: 0 for no effect and ±100 for the full control effect.",
  "data": [
    {"target": "Cytochrome P450 2C19 (Homo sapiens) (UniProt P33261)", "sequence (P33261 whole entry, looked up)": "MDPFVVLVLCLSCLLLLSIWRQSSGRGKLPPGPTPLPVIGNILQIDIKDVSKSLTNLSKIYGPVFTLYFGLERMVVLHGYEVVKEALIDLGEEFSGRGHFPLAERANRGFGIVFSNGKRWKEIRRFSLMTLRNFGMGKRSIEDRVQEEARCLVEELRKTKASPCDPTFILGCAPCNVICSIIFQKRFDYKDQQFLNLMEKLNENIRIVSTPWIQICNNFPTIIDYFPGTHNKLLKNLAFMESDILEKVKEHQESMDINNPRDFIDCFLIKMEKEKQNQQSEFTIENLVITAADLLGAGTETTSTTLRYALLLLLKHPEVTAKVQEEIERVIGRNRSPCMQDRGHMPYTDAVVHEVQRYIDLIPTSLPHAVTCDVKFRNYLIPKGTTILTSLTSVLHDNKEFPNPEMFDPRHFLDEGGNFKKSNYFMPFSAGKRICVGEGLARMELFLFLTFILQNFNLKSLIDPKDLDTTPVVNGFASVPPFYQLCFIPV", "assay": "Cytochrome panel assay with activity outcomes", "conditions": "recombinant CYP, pro-luciferin dealkylation, luminescence, p450-cyp2c19; series mostly up to 57.1 µM", "values": [
      {"smiles": "CCOc1ccc(-c2nnc(-c3ccncc3)o2)cc1", "AC50": "0.112 µM (active)"},
      {"smiles": "O=C1CS/C(=C\\[N+](=O)[O-])N1c1ccc(OC(F)(F)F)cc1", "AC50": "3.98 µM (active)"},
      {"smiles": "CCOC(=O)c1oc2ccccc2c1NC(=O)c1ccc(S(=O)(=O)N(C)C)cc1", "AC50": "inactive"},
      {"smiles": "CC(=O)[C@H]([C@@H](c1ccccc1)N1CCOCC1)N1CCOCC1", "activity, negative = inhibition": "7.37% [at 11.4 µM] (inactive)"},
      {"smiles": "CC(C)c1ccc2nc3sc(C(=O)N4CCc5ccccc5C4)c(N)c3cc2c1", "AC50": "3.55 µM (active)"},
      {"smiles": "O=C(C[C@@H]1C=Cc2ccccc2N1C(=O)c1ccccc1)c1ccccc1", "AC50": "0.501 µM (active)"},
      {"smiles": "Cc1nn(C(C)C(=O)Nc2sc3c(c2C#N)CCCC3)c(C)c1[N+](=O)[O-]", "note": "(configuration not stated)", "AC50": "10 µM (active)"},
      {"smiles": "CN(C)c1ccc(-c2cncnc2Nc2ccc(F)cc2)cc1", "AC50": "0.794 µM (active)"},
      {"smiles": "C1CCc2nnnn2CC1", "AC50": "inactive"},
      {"smiles": "COC(=O)[C@@H]1O[C@@H](c2c(OC)c(OC)c(C)c(OC)c2OC)[C@H](C)[C@@H](O)[C@@H]1C", "activity, negative = inhibition": "-37.9% [at 11.4 µM] (inactive)"},
      {"smiles": "C/C(=N/NC(=O)Cc1cccn1C)c1ccccc1", "AC50": "10 µM (active)"},
      {"smiles": "C/C(CCC(=O)OC[C@@H]1O[C@H](C#Cc2ccccc2)C=C[C@@H]1Oc1ccc(C)cc1)=N/OC[C@@H](O)COCc1ccco1", "activity, negative = inhibition": "-32.2% [at 11.4 µM] (inactive)"},
      {"smiles": "COc1ccc(CNc2ccnc(-c3ccccc3CN(C)C)n2)c(OC)c1", "AC50": "inactive"},
      {"smiles": "CSc1ccc(NC(=O)NCCN2CCc3ccccc3C2)cc1", "AC50": "15.8 µM (active)"},
      {"smiles": "CC(C)c1ccc(OCc2ccc(C(=O)N3CCN(c4ccccn4)CC3)cc2)cc1", "AC50": "11.2 µM (active)"},
      {"smiles": "Cc1cccc(C(=O)NC2CCN(C(=S)NCc3ccco3)CC2)c1", "AC50": "28.2 µM (active)"},
      {"smiles": "C[C@H]1COC(=O)[C@H](Cc2ccccc2)NC(=O)[C@@H](C)COC(=O)[C@H](Cc2ccccc2)NC1=O", "activity, negative = inhibition": "-17.3% [at 11.4 µM] (inactive)"},
      {"smiles": "CCCN(CCc1ccccc1)[C@H]1CCc2c(O)cccc2C1", "AC50": "inactive"},
      {"smiles": "CC(C)C(=O)Nc1ccc(C(=O)NNC(=O)CCCOc2ccc(Cl)cc2Cl)cc1", "AC50": "4.47 µM (active)"},
      {"smiles": "CNCC[C@@H](Oc1ccccc1C)c1ccccc1", "AC50": "inactive"},
      {"smiles": "CCOC(=O)c1c(C)c(C(=O)N2CCCCCC2)c(C)n1C", "AC50": "7.08 µM (active)"},
      {"smiles": "O=C(N/N=C/C=C/c1ccc([N+](=O)[O-])cc1)c1cccs1", "AC50": "inactive"},
      {"smiles": "Cc1ccccc1-c1ccc2ncnc(-n3ccnc3)c2c1", "AC50": "2 µM (active)"},
      {"smiles": "CC(C)(C)c1ccc(OC(=O)Nc2ccc(O)c(C(=O)O)c2)cc1", "activity, negative = inhibition": "41.8% [at 11.4 µM] (inactive)"},
      {"smiles": "CN(Cc1cc2ccccc2[nH]c1=O)S(C)(=O)=O", "AC50": "inactive"},
      {"smiles": "COc1ccc(C2=C(C#N)C(=O)OC2)cc1", "AC50": "inactive"},
      {"smiles": "O=C(O)CCSC1=NCCN1", "activity, negative = inhibition": "42% [at 11.4 µM] (inactive)"}
    ]}
  ]
}
